HPGD block – qHTS Assay for Inhibitors of HPGD (15-Hydroxyprostaglandin Dehydrogenase). 150,000 compounds, 4.3% hits. purified HPGD, NADH fluorescence kinetic, PGE2 substrate. 15-hydroxyprostaglandin dehydrogenase [NAD(+)] (Homo sapiens), P15428. Potency, µM, inactives show top-dose activity change, negative = inhibition, actives largely listed as inhibitors; note: potency is the fitted concentration of half-maximal effect
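NADH formation kinetics: reaction with 30 uM PGE2 and 1 mM NAD+ (final), 20 nM enzyme, Tris-HCl pH 8 with Tween 20, after 15 min compound preincubation at room temperature. Fluorescence change, last versus first of five reads.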
ALDH1A1 inh – qHTS Assay for Inhibitors of Aldehyde Dehydrogenase 1 (ALDH1A1). Aldehyde dehydrogenase 1A1 (Homo sapiens), P00352. Purified ALDH1A1, NADH fluorescence, propionaldehyde substrate. Potency, µM (highest dose often 75.3 µM), inactives show top-dose activity, negative = inhibition, hits mostly inhibitors. 220,000 compounds, 7.3% hits. AID 1030, 2008;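 note: potency is the fitted concentration of half-maximal effect; plate controls were no enzyme wells and a reference inhibitor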
Target sequence (P00352 whole entry, looked up): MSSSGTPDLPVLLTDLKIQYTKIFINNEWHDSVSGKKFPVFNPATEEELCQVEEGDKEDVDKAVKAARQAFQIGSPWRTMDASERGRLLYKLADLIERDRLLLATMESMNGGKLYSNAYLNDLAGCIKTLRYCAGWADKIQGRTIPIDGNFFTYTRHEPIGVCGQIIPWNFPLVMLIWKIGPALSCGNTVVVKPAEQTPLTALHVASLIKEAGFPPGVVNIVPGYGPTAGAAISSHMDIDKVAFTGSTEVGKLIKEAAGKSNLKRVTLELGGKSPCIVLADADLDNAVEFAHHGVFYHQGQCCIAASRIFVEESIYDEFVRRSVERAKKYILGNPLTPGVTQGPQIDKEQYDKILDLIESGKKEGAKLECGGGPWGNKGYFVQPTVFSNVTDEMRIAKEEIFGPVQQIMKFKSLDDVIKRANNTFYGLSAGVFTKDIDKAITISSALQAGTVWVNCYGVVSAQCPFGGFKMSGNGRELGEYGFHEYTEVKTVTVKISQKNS
IMPase inh – qHTS Assay for Identifying the Cell-Membrane Permeable IMPase Inhibitors. CHO-M1 cells, IP1 accumulation, HTRF TR-FRET ratio. 120,000 tested, under 10 active. inhibition (IP1 accumulation), % at 46.1 µM. Inositol monophosphatase 1 (Rattus norvegicus), P97697; active = well fitted curve in the direction sought with a large enough effect in the signal ratio, not every such curve was filed as active; inconclusive = small, poorly fitted or top-dose-only effect, or a change in a side signal; inactive = no such curve, though single readings can be large or run the other way; the % refers to the signal ratio;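 note: cells stimulated with carbachol in lithium chloride buffer; plate controls were DMSO basal wells for no effect and reference inhibitor wells for full effect; higher means more IMPase inhibition seen as more IP1 and lower FRET ratio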
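Cellular IMPase inhibition is scored as a rise in cytosolic IP1, detected by competitive TR-FRET between d2-labelled IP1 and a europium anti-IP1 antibody. M1-expressing CHO cells were stimulated with carbachol for 30 min at 37C, with lithium (50 mM LiCl) present in the buffer.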
* hit, by the source's call; ? = inconclusive; . = no result shown; [ ] = another dose, or the depositor's remark. Hits are enriched below; roughly 9% of the tested compounds scored in any of these assays. Unless noted, calls come from the whole dose curve; as a rule, active = well fitted inhibition curve with a large enough effect (not every such curve was filed as active); inconclusive = small, poorly fitted or top-dose-only effect, or another doubt; inactive = no such curve, though single readings can be large or run the other way. Unless noted, % is set by controls: 0 for no effect and ±100 for the full control effect.

SMILES | HPGD block | ALDH1A1 inh | IMPase inh
CN(Cc1ccccc1)C(=O)c1ccco1 | . | 5% | .
Cc1cc2nc(Sc3c([N+](=O)[O-])nc(C)n3Cc3ccccc3)[nH]c2cc1C | -22% | 1.1µM* | -4
Cn1c(=O)c2c(ncn2CN2CCN(Cn3cnc4c3c(=O)n(C)c(=O)n4C)CC2)n(C)c1=O | 0% | 8%[13.5 µM] | .
COc1ccc(/C=N\NC(=O)c2cc(O)c(O)c(O)c2)cc1CN1CCN(c2ccc(F)cc2)CC1 | -23% | 13µM* | 6
CCO[C@@H]1OC(C(=O)NCc2ccccc2)=C[C@H](c2coc3ccccc3c2=O)[C@H]1CCCO | . | -3% | .
Cn1c(C(=O)N2CCCc3ccccc32)cc2sccc21 | 16µM* | 7.9µM* | -6
CCCCN1C(=O)C(O)(CC(=O)c2ccc(C)cc2C)c2cc(Br)ccc21 (stereo not drawn) | . | . | 12
CCN(C(=O)COc1cc(=O)n(CC)c2ccccc12)c1cccc(Cl)c1 | -3% | 6.3µM* | 13
CC1(C)CC2CN(C(=O)Cc3ccccc3)C(C)(C2)C1 (stereo not drawn) | . | 18µM* | .
O=C(COC(=O)c1ccc(F)cc1)Nc1ccc(Cl)cn1 | . | 1% | .
CCCCOC(=O)CSc1n[nH]c(=O)[nH]c1=O | -22% | -5% | 4
CCCNC(=O)c1nnsc1S(=O)c1ccc(Cl)cc1 (stereo not drawn) | . | 11µM* | .
CCN1CCN(C(=S)NCCc2ccccc2)CC1 | -2% | -12% | 6
O=C(NC1CCCC1)c1cc2c(ccc3ccccc32)o1 | ? | ? | 5
COC(=O)N1C2CC3(C)C=C(C)OC1(C)C3c1ccccc12 (stereo not drawn) | -8% | 2%[13.5 µM] | .
COc1ccc(S(=O)(=O)Nc2ccccc2C)cc1 | -1% | 2% | -5
CCOc1ccc(NC(=O)C2=C(C)NC(=S)NC2c2ccc(O)c(OC)c2)cc1 (stereo not drawn) | 1% | -3% | .
CN(C)S(=O)(=O)c1cccc(NC(=O)c2ccncc2)c1 | 0% | 2% | .
Clc1ccc(-c2nc3ccccn3c2Nc2ccc3c(c2)OCCO3)s1 | . | . | 2
CCc1nc2ccccc2c(C(=O)OCC(=O)NC(=O)c2cccn2C)c1C | . | -15% | .
CC(O)c1nc2ccccc2n1CCCCOc1ccccc1 (stereo not drawn) | . | -6% | .
CCOC(=O)c1nc(C)sc1-c1ccnn1S(=O)(=O)c1ccc(Cl)cc1Cl | . | -14% | .
COc1ccc(NC(=O)C(CC(C)C)NC(=O)C2CCC(C)CC2)c(OC)c1 (stereo not drawn) | . | -2% | .
c1ccc2cc(NCNc3ccc4ccccc4c3)ccc2c1 | -16% | ? | .
C=CCSc1nnc(CNC(=O)c2ccccc2C)n1C(C)C | . | -6% | .
SMILES | HPGD block | ALDH1A1 inh | IMPase inh
O=C(/C=N\O)NCCCNCc1ccccc1 | -8% | 22µM* | 2
COc1ccc(Cl)cc1-n1c(C)cc(C(=O)O)c1C | 13µM* | ? | 5
CCCCC(=O)/C=C/n1c(=S)oc2ccccc21 | ? | 11µM* | .
CC(C)CC(NC(N)=O)C(=O)NCc1ccccc1Cl (stereo not drawn) | . | 3% | .
CCN1CCCC1CNC(=O)C(=O)NC(C)C (stereo not drawn) | . | 1% | .
CCC(C)c1ccccc1NC(=O)COC(=O)c1ccc(N2CCCC2)c([N+](=O)[O-])c1 (stereo not drawn) | -27% | 13µM* | 2
C=CCn1c(CCC(O)COCCC)n[nH]c1=S (stereo not drawn) | . | -1% | .
Cc1ccc(C=Nc2cccnc2N)cc1 | -16% | ? | .
CCOC(=O)c1ccc(NC(=O)c2ccccc2[N+](=O)[O-])cc1 | -5% | ? | .
COc1ccccc1OCc1nc(-c2cccc(C)c2)no1 | . | . | 2
COc1ccc(C(=O)c2c[nH]c(C(=O)NCc3ccco3)c2)cc1 | ? | ? | 1
CC(C)CC(=O)O/N=C1\C(=O)N(Cc2ccc(Cl)cc2)c2ccc([N+](=O)[O-])cc21 | 14µM* | ? | -6
O=C(NCc1cccs1)Nc1cccs1 | ? | 18µM* | 0
CCN(CC)c1ccc(CN2CCC(C(=O)NCc3ccc(C)cc3)CC2)cc1 | . | 14µM* | .
CSc1nc2ccccc2cc1/C=C(\C#N)c1cccc(Cl)c1 | ? | 10% | 3
CCOC(=O)C1CCCN(c2nnnn2-c2ccccc2)C1 (stereo not drawn) | -12% | 7.1µM* | 8
C[C@H](C[C@H](N)C(=O)O)C(=O)O | -5% | 1% | 1
Nc1cc(N)nc(SCC(=O)NCC2CCCO2)n1 (stereo not drawn) | -14% | 1% | 9
N=c1sccn1CC(=O)Nc1ccc(S(N)(=O)=O)cc1 | . | 7.1µM* | .
COc1ccccc1/C=N/N1C(=O)C(CC(=O)Nc2ccc([N+](=O)[O-])cc2OC)SC1=Nc1cccc(C)c1C (stereo not drawn) | . | 1% | .
O=C(OCC#CCSc1nnc(-c2cccc3ccccc23)o1)c1cccs1 | ? | ? | 3
CCOC(=O)CSc1nc2sc3c(c2c(=O)[nH]1)CC(C)(CC)OC3 (stereo not drawn) | -9% | ? | -6
CCOC(=O)c1c(NC(=S)NC(=O)c2ccc(Cn3cc(Cl)cn3)o2)sc2c1CCCCC2 | -7% | -8% | 5
Cc1cc(-c2ccccc2)oc(=O)c1NC(=O)c1ccccc1 | . | -10% | .
O=C1CC(N2CCN(c3ccc(O)cc3)CC2)C(=O)N1Cc1cccs1 (stereo not drawn) | -1% | 25µM* | -5
SMILES | HPGD block | ALDH1A1 inh | IMPase inh
O=C1C2CC=C(Cl)CC2C(=O)N1CC1OCCc2ccccc21 (stereo not drawn) | -20% | ? | -7
Cc1ccc(NC(=O)C2(NC(=O)c3ccccn3)CCCCC2)cc1Br | -16% | -15% | .
O=C(Nc1nc(-c2ccco2)cs1)c1ccccc1 | -29% | ? | 6
Cc1ccc(Cl)cc1N1CCN(S(=O)(=O)c2ccc3[nH]c(=O)c(=O)[nH]c3c2)CC1 | . | 3% | .
Cn1c(C(=O)N2CCCC(C(=O)NCCCSC3CCCCC3)C2)cc2sccc21 (stereo not drawn) | -5% | 1.3µM* | 0
O=C(CSCc1cccc(Cl)c1)NCc1ccc2c(c1)OCO2 | 13µM* | ? | -1
CCC(C)NC(=S)N1CCN(C)CC1 (stereo not drawn) | . | 22µM* | .
Cc1cccc(Oc2nc3c(c(=O)n(C)c(=O)n3C)n2Cc2ccccc2)c1C | . | . | 1
COc1ccc(-n2cnc3scc(-c4ccccc4)c3c2=O)cc1 | . | 10% | .
CC1(C)CC(=O)C2=C(C1)OC(N)=C(C#N)C2C1C=CCCC1 (stereo not drawn) | -25% | 4µM* | -1
CCC(C(=O)Nc1ccccc1)c1ccccc1 (stereo not drawn) | -6% | 3% | .
CSc1cccc(NC(=O)c2c(Cl)cnn2C)c1 | -29% | -1% | ?
COc1ccc(CN2C(=O)c3cccnc3C2Nc2ccc(OC)c(Cl)c2)cc1 (stereo not drawn) | -29% | -4% | 1
CCc1ccc(Nc2cnn(C34CC5CC(CC(CC(=O)O)(C5)C3)C4)c(=O)c2Cl)cc1 | . | -12% | .
C=CCN(Cc1cccc(OC)c1OC)S(=O)(=O)N(C)C | -14% | 25µM* | 7

From PubChem BioAssay
